Results published in PubChem BioAssay (NCI).
About 83,000 compounds went through this panel and 20% of them were active in at least one assay; those are over-represented in the sample as a whole.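 A percent growth of 40 corresponds to 60% growth inhibition; 0 means no net growth; -100 means all cells died. Active threshold: below 10.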 The source made the active and inactive calls.

The compounds below were run on ACHN renal (assay: NCI-60 one-dose screen, 48 h (100 = growth as untreated, 0 = no growth, -100 = all killed)). Details: 10 µM unless noted.
Description: Growth inhibition of the ACHN human tumor cell line is measured as a screen for anti-cancer activity. Cells are grown in 96 well plates and exposed to the test compound for 48 hours. Compounds are tested at a single concentration, which is 10^-5 M for most compounds. The reported endpoint is percent growth (GI% or GIPRCNT), where numbers from 0 - 100% represent growth inhibition, and numbers from -100% - 0 represent cell death. For example, a value of 40 represents 60% growth inhibition. A value of 0 means no net growth occurred over the course of the experiment. A value of -40 indicates 40% of cells at the beginning of the experiment died by the end of the experiment. A value of -100 means all cells are dead at the end of the experiment.
NCI-60 Human Tumor Cell Lines Screen was performed using the standard one-dose NCI protocol, which is described in more detail at https://dtp.cancer.gov/discovery_development/nci-60/default.htm.
Compounds with GIPRCNT values below 10 were considered active. Activity score was based on GIPRCNT using the following formula: […]
Score is 0 for GIPRCNT values of 100 or above, 50 for GIPRCNT values of 0, and 100 for GIPRCNT values of -100.

| SMILES | growth |
| --- | --- |
| O=c1c(-c2ccc3c(c2)OCO3)coc2c(CO)c(O)ccc12 | -30.5% (active) |
| COC(=O)c1ccc2c(c1)Oc1ccc(Cl)cc1-c1cc(C)nn1-2 | 22.6% (inactive) |
| CCn1cc(/C=C2\Oc3cc(OCC#N)ccc3C2=O)c2cc(OC)ccc21 | 54.2% (inactive) |
| COc1ccc(OCC(O)CN2CCN(c3ccc(Cl)cc3)CC2)cc1 (stereo not given) | 101% (inactive) |
| Nc1ncc(-c2ccc3ncnc(Nc4ccc(F)c(Cl)c4)c3c2)cn1 | -74.2% (active) |
| COc1cccc(/C=N/C(=S)NC2(C)C3CCC(C3)C2(C)C)c1O (stereo not given) | 69.9% (inactive) |
| Oc1ccc(O)c(-[n+]2ccccc2)c1 | 107% (inactive) |
| Fc1ccc(Nc2ncnc3ccc(-c4cn[nH]c4)cc23)cc1Cl | 26.1% (inactive) |
| COc1cc2ncnc(Oc3ccc(NC(=O)Nc4ccc(C5(C#N)CCCC5)cc4)c4ccccc34)c2cc1OC | 29.3% (inactive) |
| COc1cc(-c2nc(SCC(=O)Nc3ccc(C(C)=O)cc3)[nH]c(=O)c2C#N)cc(OC)c1OC | 41.6% (inactive) |
| NC(=O)C1=C[C@H]2[C@H]3C=C[C@@]2(O)C(=O)O[C@@H]3O1 | 44% (inactive) |
| CCn1c(SCC(=O)c2ccc(Br)cc2)nnc1-c1cc2c([nH]c3ccccc32)c(-c2cccc(O)c2)n1 | 60.5% (inactive) |
| O=C1C(SCCO)=C(SCCO)C(=O)N1c1ccc(-c2ccccc2)cc1 | -99.5% (active) |
| c1ccc(CNCCN(CCNCc2ccccn2)Cc2ccc3ccccc3c2)nc1 | -27.9% (active) |
| CC(C)(C)NCC(O)COc1c(Br)c(Br)c(Br)c2c1OC(C)(C)C2 (stereo not given) | -60.1% (active) |
| O=C1c2ccccc2OC=C(c2ccccc2)N1CCCCN1CCCCC1 | 104% (inactive) |
| Cc1cn(C2CC(F)C(CO)O2)c(=O)[nH]c1=O (stereo not given) | 83.7% (inactive) |
| O=C(O)c1ccc2nc(-c3ccc(OCCCCCOc4ccc(-c5nc6ccc(C(=O)O)cc6[nH]5)cc4)cc3)[nH]c2c1 | 98.4% (inactive) |
| COc1cc(-c2nc3ccccc3s2)ccc1OCc1nc2n(n1)S(=O)(=O)c1ccccc1N2c1ccccc1 | 107% (inactive) |
| COc1ccc(-c2nn(-c3ccc(NC(=O)c4cc(C(F)(F)F)cc(C(F)(F)F)c4)cc3)cc2-c2ccncc2)cc1Cl | 61.9% (inactive) |

| SMILES | growth |
| --- | --- |
| O=C1c2ccccc2C(=O)c2c(NCCN=Cc3c(O)ccc4ccccc34)cccc21 | 65.3% (inactive) |
| O=c1c2ccccc2sc2c(NCCN3CCOCC3)nc3ccccc3c12 | 43.5% (inactive) |
| COc1ccc2c(c1)nnc1c3cccnc3[nH]c21 | -10.2% (active) |
| COC(=O)CCCNS(=O)(=O)c1cc(C(=O)Nc2ccc(NC(=O)c3cc(S(=O)(=O)NCCCC(=O)OC)c(O)c(O)c3O)cc2)c(O)c(O)c1O | 109% (inactive) |
| CCc1cccc(-c2ccccc2)c1 | 108% (inactive) |
| O=C(Nc1ccc(-n2ccc3c(NC(=O)c4ccccc4)ncnc32)cc1)Nc1cccc(Cl)c1Cl | -20.4% (active) |
| CCCC(=O)Oc1ccc(/C(=C(\C)c2ccc(Cl)cc2)c2ccc(OCCN(CC)CC)cc2)cc1 | -23.2% (active) |
| O=[N+]([O-])c1ccccc1NC1c2ccccc2Oc2ccccc21 | 71.2% (inactive) |
| S=c1[nH]nc(Cn2c3ccccc3c3ccncc32)o1 | 98.3% (inactive) |
| CC(=O)N1N=C(CCC(=O)c2nc3ccc([N+](=O)[O-])cc3[nH]2)OC1c1ccc(O)cc1 (stereo not given) | 106% (inactive) |
| Cc1cc(O[C@@H]2O[C@@H](C)[C@H](O)[C@@H](O)[C@H]2O)c2c3c(c(O[C@@H]4O[C@@H](C)[C@H](O)[C@@H](O)[C@H]4O)cc2c1)C(=O)c1c(O)cccc1C3=O | 47.2% (inactive) |
| O=C(Nc1ccc(-n2ccc3c(NC(=O)c4ccccc4)nccc32)cc1)Nc1cccc(C(F)(F)F)c1 | 62.2% (inactive) |
| O=C(Nc1ccc(-n2cc(-c3ccncc3)c(-c3ccc(O)c(Cl)c3)n2)cc1)c1cc(Cl)cc(Cl)c1 | 16.2% (inactive) |
| CC(=O)c1cc2c(N)c(C(=O)Nc3cccc(Cl)c3)sc2nc1C | 93% (inactive) |
| COc1ccc(-c2c(NC(=O)Nc3ccc(Cl)c(C(F)(F)F)c3)cnn2-c2ccc(S(N)(=O)=O)cc2)cc1 | 57.5% (inactive) |
| O=C1OC(=O)C2C3CC(c4ccccc43)C12 (stereo not given) | 90.1% (inactive) |
| FC(F)(F)c1cn(CC2CNC2)c2ncnc(Cl)c12 | 104% (inactive) |
| O=C1OC(c2ccc(-c3ccccc3)cc2)=C/C1=C/C=C/c1ccccc1 | 102% (inactive) |
| NS(=O)(=O)c1ccc(-n2nc(-c3ccc(Cl)cc3)ccc2=O)cc1 | 101% (inactive) |
| Cc1cc(N2CCOCC2)nc(N(CCNc2ccnc3cc(Cl)ccc23)Cc2ccco2)n1 | 27% (inactive) |
